# Shown is part of a subset that was picked to be rich in hits.
# BRCT inh red = disrupts BRCA1 BRCT binding to phosphoprotein, red fluorophore readout; BRCT-phosphopeptide binding, red fluorescence polarization; actives 0.03% (n = 75,000); AID 892; Potency, µM (doses to about 76.9 µM), inactives show at the highest dose activity change, negative = inhibition, usual class: inhibitors; also: % is scaled to controls: 0 for no effect and ±100 for the full control effect
#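 Fluorescence polarization: 100 nM His-tagged BRCA1 BRCT with 100 nM TAMRA-labelled phospho-BACH1 decapeptide, phosphate buffer pH 7.3 with 150 mM NaCl, DTT, 0.01% Tween 20; 12 min RT. Binding inhibition seen as FP decrease.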
# TsaE inh = inhibitors of E. coli YjeE (TsaE) | P0AF67 | purified YjeE enzyme, qHTS inhibition assay | Potency, µM | actives 0.05% (n = 71,000) | AID 605
#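 Fluorescence polarization of a BODIPY Texas Red–ADP probe (2 uM) bound to purified YjeE (10 uM) was read after 15 min room-temperature incubation with compounds. Loss of polarization marks inhibitors; ADP serves as titrated control.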
# BRCT inh green = inhibitors of human BRCA1 BRCT-phosphoprotein interaction (green fluorophore); BRCA1 BRCT-phosphopeptide binding, green fluorescence polarization; Potency, µM (highest dose often 76.9 µM), inactives show top-dose activity change, negative = inhibition, most hits filed as inhibitors; P38398; actives 0.05% (n = 75,000);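 also: potency is read from the fitted curve at half-maximal effect; plate controls were peptide without protein for full effect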
#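 Compounds were incubated for 12 min at room temperature with a complex of 100 nM fluorescein-tagged pBACH1 decapeptide and 250 nM His-tagged BRCT protein. Buffer was phosphate pH 7.3 with EDTA, DTT and Tween 20. Disruption of binding lowers the polarization signal.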
# Pol III holo inh = blocks replication by bacterial DNA polymerase III holoenzyme; Potency, µM (titrated, usually from 57.1 µM), for the others: top-dose activity change, negative = inhibition; reconstituted DNA polymerase III holoenzyme replication, biochemical; actives 0.25% (n = 71,000); also: potency is read from the fitted curve at half-maximal effect; % is scaled to controls: 0 for no effect and ±100 for the full control effect
#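 Reconstituted *E. coli* holoenzyme (0.35 nM Pol III, 1 nM beta, 154 nM SSB, 2 nM primase) was preincubated with compound for 15 min at RT. Synthesis on 1.4 nM ssM13Gori ran 35 min, then was stopped with PicoGreen/EDTA and read as dsDNA fluorescence.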
# 15-hLO-2 inh = 15-hLO-2 (ALOX15B) enzyme inhibition; purified 15hLO-2, xylenol orange hydroperoxide absorbance; Potency, µM (series often up to 57.1 µM), without a hit: at the highest dose activity change, negative = inhibition, actives largely listed as inhibitors; actives 0.56% (n = 110,000); AID 881; also: potency is read from the fitted curve at half-maximal effect; % is scaled to controls: 0 for no effect and ±100 for the full control effect; nearly all actives have a fitted effect of over 60% in size
# Target sequence (O15296 whole entry, looked up): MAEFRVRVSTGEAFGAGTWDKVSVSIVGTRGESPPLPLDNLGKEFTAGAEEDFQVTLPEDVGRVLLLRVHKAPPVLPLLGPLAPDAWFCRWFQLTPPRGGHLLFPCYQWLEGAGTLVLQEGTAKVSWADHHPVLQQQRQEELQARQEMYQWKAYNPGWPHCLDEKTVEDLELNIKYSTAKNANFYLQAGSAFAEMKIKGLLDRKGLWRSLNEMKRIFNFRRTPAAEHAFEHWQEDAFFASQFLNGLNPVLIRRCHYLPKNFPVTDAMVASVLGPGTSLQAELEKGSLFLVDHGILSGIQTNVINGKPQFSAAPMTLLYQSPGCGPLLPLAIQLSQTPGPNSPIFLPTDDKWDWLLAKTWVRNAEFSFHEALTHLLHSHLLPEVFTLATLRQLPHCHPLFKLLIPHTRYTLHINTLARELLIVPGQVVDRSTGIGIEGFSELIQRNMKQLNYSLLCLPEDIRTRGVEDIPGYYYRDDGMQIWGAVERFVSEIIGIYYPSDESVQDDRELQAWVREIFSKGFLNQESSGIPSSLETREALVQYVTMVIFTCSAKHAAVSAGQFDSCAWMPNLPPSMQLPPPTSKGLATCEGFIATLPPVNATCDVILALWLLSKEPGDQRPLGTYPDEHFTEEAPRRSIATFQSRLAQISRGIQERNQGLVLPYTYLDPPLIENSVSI
#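 Screening format was qHTS against 50 nM purified 15hLO-2 in Hepes pH 7.5 with detergent. Activity follows hydroperoxide formation from 45 uM arachidonic acid, measured as 573:405 nm absorbance ratio of the ferric-xylenol orange complex.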
# ALOX15 inhib = 15-hLO (ALOX15) enzyme inhibition. P16050. purified 15hLO-1, xylenol orange hydroperoxide absorbance. Potency, µM (series often up to 57.1 µM), inactives show top-dose activity change, negative = inhibition, hits mostly inhibitors. actives 1.4% (n = 74,000). AID 887; also: potency is read from the fitted curve at half-maximal effect; % is scaled to controls: 0 for no effect and ±100 for the full control effect; nearly all actives have a fitted effect of over 55% in size
#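 Purified human 15hLO-1 (40 nM final) in 25 mM Hepes pH 7.5, 0.01% Triton X-100 was preincubated with compound 15 min at room temperature, then reacted 6 min with 50 uM arachidonic acid; hydroperoxide detected by Fe-XO, 573/405 nm absorbance ratio.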
# * = called active by the depositor; i = inactive; u = inconclusive; x = not tested or not shown; ! = repeats disagree; [ ] = remark or other dose. Calls follow the shape of the dose curve; as a rule, active = well fitted curve in the direction sought with a large enough effect; inconclusive = small, poorly fitted or top-dose-only effect, or another doubt; inactive = no such curve, though single readings can be large; an effect the other way counts as inactive or inconclusive.
SMILES,BRCT inh red,TsaE inh,BRCT inh green,Pol III holo inh,15-hLO-2 inh,ALOX15 inhib
COc1ccc(OC)c(C2CC(=O)N3CN(c4cccc(Cl)c4)CSC3=C2C#N)c1 (stereo not drawn),-2%,i,-3%,-1%,u,u
COc1ccc(NC(=O)c2cc(-c3cccnc3)nc3ccc(C)cc23)cc1OC,x,x,x,x,-2%,x
O=C(c1cc(-c2ccc(O)cc2)on1)N1CCc2ccccc2C1,1%,i,3%,-4%,-16%,16µM*
O=C(O)CCCSc1ccccc1,1%[15.4 µM],i,-2%[15.4 µM],-4%[11.4 µM],0%[11.4 µM],9%[11.4 µM]
CCOc1cccc(C=Nc2cc(C)cc(C)c2O)c1O,-1%,i,1%,-5%,13%,10µM*
CN1CCN(CC(=O)N2c3ccccc3Sc3cc4ccccc4cc32)CC1,0%[15.4 µM],i,1%[15.4 µM],-11%[11.4 µM],33%[11.4 µM],-5%[11.4 µM]
CCN(CC)S(=O)(=O)c1cccc(-c2nnc(SCc3nnc(-c4cccs4)o3)n2N)c1,0%,i,1%,-6%,0%,-4%
Cc1c2cc[n+](CCN3CCCCC3)cc2c(C)c2c1[nH]c1ccc(O)cc12,0%[15.4 µM],i,-5%[15.4 µM],2.5µM*,13%[11.4 µM],26%[11.4 µM]
CC(=O)[C@]1(O)CC[C@@H]2[C@H]3C[C@@H](C)C4=CC(=O)CC[C@@]4(C)[C@H]3[C@@H](O)C[C@]21C,-1%[15.4 µM],i,-1%[15.4 µM],-10%[11.4 µM],-3%[11.4 µM],-12%[11.4 µM]
CO[C@@H]1COC(=O)C/C=C\[C@@H](C)COC(=O)[C@H](COCc2ccccc2)NC(=O)C/C=C\[C@H]1C,-3%[15.4 µM],x,-1%[15.4 µM],x,x,4%[11.4 µM]
Cc1ccc(-c2nnc3ccc(SC(C)C(=O)O)nn23)cc1 (stereo not drawn),-4%,i,-1%,-2%,u,10µM*
CC(C)[C@H](NC(=O)NCCc1ccccc1)C(=O)O,x,x,x,x,4%,x
C=CC(C1=CC(=O)C(OC)=CC1=O)c1ccc(OC)cc1 (stereo not drawn),-2%,x,-2%,x,u,7.9µM*
Cc1ccc(S(=O)(=O)Oc2ccc(N=Nc3ccc(-c4ccc(N=Nc5c(O)ccc6cc(S(=O)(=O)O)cc(S(=O)(=O)O)c56)c(C)c4)cc3C)cc2)cc1,3%,i,7%,32µM*,3.2µM*,u
Cn1c(-c2ccc(N)cc2)nc2ccccc21,0%,i,-1%,-4%,12%,u
Oc1cc(O)c2c(c1)O[C@H](c1ccc(O)c(O)c1)[C@@H](O)[C@@H]2c1c(O)cc(O)c2c1O[C@@H](c1ccc(O)c(O)c1)[C@H](O)C2,2%[15.4 µM],i,0%[15.4 µM],0.63µM*,-18%[11.4 µM],u
COC(=O)c1c(C)n(-c2ccc(OC)cc2)c2ccc(O)cc12,-2%,i,-2%,-3%,u,7.9µM*
COc1ccc(C(=O)c2ccc(OC)c3cccc(O)c23)cc1OC,x,x,x,x,-28%,x
COc1ccccc1N1CSC2=C(C#N)C(c3ccc(SC)cc3)CC(=O)N2C1 (stereo not drawn),0%,i,-1%,-4%,20µM*,3.2µM*
Cc1cccc(NC(=O)CN2C(=O)COc3ccc(Cl)cc32)c1C,0%,i,-2%,-4%,4%,1%
COC(=O)COc1ccc(S(=O)(=O)NCCC2=CCCCC2)cc1C,0%,i,1%,-5%,-7%,6.3µM*
O=C1c2ccccc2C(=O)c2c1ccc(O)c2O,-3%,x,-7%,x,u,10µM*
NC(Cc1ccc(O)c(O)c1)C(=O)O (stereo not drawn),-2%,x,-2%[3.08 µM],x,18%,4µM*
C[C@@]12CCC(=O)C=C1CC[C@H]1[C@H]3CC[C@](O)(C(=O)CO)[C@]3(C)CC[C@@H]12,x,i,x,-6%,x,x
CCc1cc2c(nc1CC)CCN(CC/C(C)=N/O[C@@H](C)CN1CCCc3nc(C)c(C)cc31)C2,-3%[15.4 µM],x,2%[15.4 µM],x,x,-13%[11.4 µM]
SMILES,BRCT inh red,TsaE inh,BRCT inh green,Pol III holo inh,15-hLO-2 inh,ALOX15 inhib
CCOC(=O)C(CCc1ccccc1)NC(C)C(=O)N1C(C(=O)O)CC2CCCC21 (stereo not drawn),0%,x,-1%,x,24%,3.2µM*
O=C(O)c1ccc(C(=O)O)c(C(=O)O)c1.[NH-][C@@H]1CCCC[C@@H]1[NH-].[Pt],0%[15.4 µM],i,-3%[15.4 µM],-10%[11.4 µM],6%[11.4 µM],25%[11.4 µM]
COc1cccc(C2CC(=O)N3CN(c4cccc(Cl)c4C)CSC3=C2C#N)c1OC (stereo not drawn),0%,i,-3%,-4%,13µM*,u
CC(C)N=c1scc(-c2ccco2)n1/N=C/c1ccc(O)c(O)c1,x,x,x,x,13µM*,x
Cc1cc(Cl)ccc1Nc1sc(C(=O)c2cc3cc(Cl)ccc3o2)c(N)c1C#N,1%[15.4 µM],i,1%[15.4 µM],-1%[11.4 µM],-6%[11.4 µM],-4%[11.4 µM]
NCCOc1ccccc1Cc1ccccc1,x,x,x,x,43%,x
O=[N+]([O-])c1ccc(N2N=C(c3ccco3)CC2c2ccccc2)cc1 (stereo not drawn),x,x,x,x,13µM*,x
CC(=O)OC[C@H]1O[C@@H](CCO/N=C2/[C@H]3O[C@@H]3[C@@H](O)[C@H]3[C@H]2CCn2c(=O)n(-c4ccccc4)c(=O)n23)C=C[C@@H]1OC(C)=O,-1%[15.4 µM],x,0%[15.4 µM],x,x,5%[11.4 µM]
CCCn1c(C)nc2c(N(CCN(CC)CC)CCN(CC)CC)nc(C)nc21,-1%,i,-2%,0%,23%,5%
C=C1CC[C@@H]2O[C@@]2(C)CC[C@H]2[C@H]1CC2(C)C,0%,x,-2%,x,-5%,-1%[25.6 µM]
COc1cccc2c1[C@@H]1CN(CCCCn3c(=O)[nH]c4c(sc5ncc(-c6ccccc6)nc54)c3=O)C[C@H]1CO2,-2%,i,-1%,15%,45%,13%
Cc1noc(C)c1COC(=O)[C@H](C)NS(=O)(=O)c1ccc(Cl)c(Cl)c1,x,x,x,x,-2%,x
COC(=O)c1ccc(Sc2ccccc2NS(=O)(=O)c2ccc(OC)cc2)nc1,x,x,x,x,9%[11.4 µM],x
CC(C)c1ccc(O)c(NC(=O)c2ncn[nH]2)c1,x,x,x,x,-17%,x
COc1ccc(-c2coc3cc(O[C@@H]4O[C@@H](CO)[C@@H](O)[C@@H](O)[C@H]4O)cc(O)c3c2=O)cc1,x,i,x,-6%,x,x
OCCN(C=NC1=NN(c2cccc(C(F)(F)F)c2)CC1)CCO,x,x,x,x,25µM*,x
COc1cc(-c2oc3cc(O)ccc3c(=O)c2O)ccc1O,-1%,x,-1%,x,-19%,13µM*
COC(=O)c1c(C)oc2ccc(N(C(=O)c3ccncc3)S(=O)(=O)c3ccccc3)cc12,x,x,x,x,-5%,x
CC(CC1C(C#N)=C(N)SC(N)=C1C#N)c1ccccc1 (stereo not drawn),-1%,i,4%,0%,20µM*,16µM*
O=c1cc(-c2ccccc2)oc2cc(O)cc(O)c12,-1%,i,0%,-4%[25.6 µM],-7%,-13%[25.6 µM]

# Compound activity from PubChem.
